Several values for one entry are separate records, joined by “and”; a condition that tells them apart may be missing. Equal values may be shown once. This is part of a sample that, as a whole, favours compounds with a hit. Of some 83,000 tested, about 20% had one in any assay.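 Plates (96-well) were seeded with cells, treated with compound at one concentration, and incubated for 48 hours before percent growth was determined.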 Unmarked numbers belong to inactive results. Activity calls are given as the source filed them.
The molecules below were run on SW-620 colon (assay: NCI-60 one-dose screen, 48 h (100 = growth as untreated, 0 = no growth, -100 = all killed)). Details: 10 µM unless noted.
Protocol: Growth inhibition of the SW-620 human tumor cell line is measured as a screen for anti-cancer activity. Cells are grown in 96 well plates and exposed to the test compound for 48 hours. Compounds are tested at a single concentration, which is 10^-5 M for most compounds. The reported endpoint is percent growth (GI% or GIPRCNT), where numbers from 0 - 100% represent growth inhibition, and numbers from -100% - 0 represent cell death. For example, a value of 40 represents 60% growth inhibition. A value of 0 means no net growth occurred over the course of the experiment. A value of -40 indicates 40% of cells at the beginning of the experiment died by the end of the experiment. A value of -100 means all cells are dead at the end of the experiment.
NCI-60 Human Tumor Cell Lines Screen was performed using the standard one-dose NCI protocol, which is described in more detail at https://dtp.cancer.gov/discovery_development/nci-60/default.htm.
Compounds with GIPRCNT values below 10 were considered active. Activity score was based on GIPRCNT using the following formula: […]
Score is 0 for GIPRCNT values of 100 or above, 50 for GIPRCNT values of 0, and 100 for GIPRCNT values of -100.

Compound	growth
CC(C)c1ccc(Nc2n[nH]c(=S)s2)cc1	110%
CCC1CCCCN1C(=S)N/N=C(\C)c1ccccn1 (stereo not given)	9.32% (active)
CN1CCC(CN2c3ccccc3Sc3ccccc32)C1 (stereo not given)	93.7%
CCOC(=O)c1[nH]c(C#N)c(C(=O)OCC)c1C	103%
N#CCc1cccc2ccccc12	105%
O=C(Nc1ccc(Cl)c(Cl)c1)Nc1ccccc1O	90.1%
CN(C)c1ccc2cc3c(cc2c1)Oc1ccccc1N3.[Cl][Zn][Cl]	11.8%
CN(Cc1ccccc1)c1ccc(SC#N)cc1	85.3%
OC(c1cc(-c2ccc(C(F)(F)F)cc2)nc(C(F)(F)F)c1)C1CCCCN1 (stereo not given)	-80.4% (active) and -84.6% (active) and -55.6% (active)
CCCCCCCCCCCC[N+]1(CCCCCCCCCCCC)CCCC(C)C1 (stereo not given)	-65.4% (active)
CCc1cnc2ccccc2c1/C=C/c1ccc(N(C)C)cc1	32.1%
NNc1ccc(Cl)cc1Cl	53.7%
O=C(O)c1cccc2cccc(-c3c4ccc(=O)c(O)c-4oc4c(O)c(O)ccc34)c12	97.3%
O=[N+]([O-])c1ccc([I+]c2ccccc2)cc1	19.5%
COC(=O)c1ccc(=O)c2nc3/c(=C/O)c(O)cc(=O)c3[nH]c12	29.5%
COc1ccc(NC(=O)/C(=C/N2C(=O)/C(=C/c3ccc(OC)c(OC)c3)NC2=S)C(C)=O)cc1	83.6%
CN=C(N)N/N=C(\C)c1ccc2c(c1)Cc1ccccc1-2	-88.9% (active)
O=C(c1ccccc1)c1cc2ccccc2oc1=O	113%
COC1CC(C)C(OC)c2cc(O)cc(c2O)NC(=O)/C(C)=C/C=C\C(C)C(OC(N)=O)/C(C)=C\C(C)C1OC (stereo not given)	2.74% (active)
CC(C)(C)c1ccc(CCO)cc1	114%

Compound	growth
CCCCCCCCCCCCCCCc1ccc(C(=O)C[n+]2ccccc2)cc1	-79.1% (active)
Oc1ccc2c(c1)CCc1ccccc1-2	103%
Clc1ccc(-n2ncc3c(NCCCN4CCOCC4)ncnc32)cc1	104%
O=C1/C(=C\c2ccc([N+](=O)[O-])cc2)CS(=O)(=O)C/C1=C/c1ccc([N+](=O)[O-])cc1	-71.6% (active)
CCOC(=O)C1=C(C(=O)c2ccccc2)C(c2cccc([N+](=O)[O-])c2)C(C(=O)c2ccccc2)=C(C(=O)OCC)N1	70.2%
O=C(c1ccc(O)c(Br)c1)c1ccc(O)c(Br)c1	109%
O=C(/C=C/C(Cl)(Cl)Cl)Nc1ccc(Cl)cc1	110%
CC1=CC(=O)C=CC1(C)C(Cl)(Cl)Cl (stereo not given)	96.7%
Cc1cc(Br)c2nsnc2c1[N+](=O)[O-]	33.6%
Oc1c(Cl)cc(Cl)cc1C=NCC1CCC(CN=Cc2cc(Cl)cc(Cl)c2O)CC1 (stereo not given)	116%
CCOC(=O)C1=NN(c2ccccc2)C(=O)/C1=C\N1C(=O)/C(=C/c2cccc(O)c2)SC1=S	97.6%
CCCCCCCCCCCCN1C(C)=CS/C1=C\C=C\c1scc(C)[n+]1CCCCCCCCCCCC	30.7%
CCCCCCCCCCCC[n+]1ccc2ccccc2c1	-30% (active)
O=[N+]([O-])c1ccc(N2CCN(Cc3ccccc3)CC2)c2c1no[n+]2[O-]	-68.2% (active)
C1=C(c2ccccc2)c2ccccc2C1	97.8%
CC[n+]1ccc(Nc2ccc(NC(=O)c3ccc(Nc4cc[n+](CC)c5ccc([N+](=O)[O-])cc45)cc3)cc2)cc1	92.8%
N#C/C(=N\Nc1ccc(Cl)cc1)C(=O)C1CC1	63.1%
N#CC1c2ccccc2C=CN1C(=O)CCCl (stereo not given)	55.8%
COc1ccc(C(OCC2OC(n3ccc(NC(=O)c4ccccc4)nc3=O)C(O)C2O)(c2ccccc2)c2ccccc2)cc1 (stereo not given)	56%
Cc1ccccc1N=C(N)Nc1ccccc1C (tested in a mixture with another compound)	74.9%

— PubChem BioAssay (NCI)
